Assay results from PubChem BioAssay.

Target: E3 ubiquitin-protein ligase XIAP (Homo sapiens) (UniProt P98170)
Test: small molecules binding XIAP protein – biophysical, small-molecule microarray, fluorescence 635 nm, primary screen (AID 1181);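 note: score merges 667 nm emission and signal to noise over triplicate slides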
Conditions: higher = more signal

Chain of E3 ubiquitin-protein ligase XIAP (Homo sapiens) (P98170 whole entry, looked up): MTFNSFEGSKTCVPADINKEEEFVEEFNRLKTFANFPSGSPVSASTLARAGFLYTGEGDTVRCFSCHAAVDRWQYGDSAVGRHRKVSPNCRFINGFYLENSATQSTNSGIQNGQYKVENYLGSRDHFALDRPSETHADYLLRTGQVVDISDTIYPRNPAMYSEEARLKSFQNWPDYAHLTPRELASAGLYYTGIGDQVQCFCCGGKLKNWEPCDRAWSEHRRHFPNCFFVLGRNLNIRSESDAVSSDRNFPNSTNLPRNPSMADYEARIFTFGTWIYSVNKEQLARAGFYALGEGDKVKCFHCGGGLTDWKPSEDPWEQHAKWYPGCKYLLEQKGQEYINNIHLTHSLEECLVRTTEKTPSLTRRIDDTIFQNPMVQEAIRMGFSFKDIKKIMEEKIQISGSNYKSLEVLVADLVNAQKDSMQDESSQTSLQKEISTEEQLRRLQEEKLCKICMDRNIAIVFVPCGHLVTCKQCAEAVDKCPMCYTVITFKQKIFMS

| Structure (SMILES) | composite z-score |
| --- | --- |
| COC(=O)Cn1c(C(=O)N2CCCC2)cc2c1C[C@H]1CN(C(=O)c3ccccc3)[C@@](Cc3ccccc3)(C(=O)OC)[C@@H]21 | 0.107 |
| O=C1C[C@@](C(=O)NCCN2CCOCC2)(c2ccc([N+](=O)[O-])cc2)[C@@H](c2ccc(CO)cc2)N1C1CCCCC1 | -0.142 |
| CC(=O)NCCCC[C@@H]1NC(=O)[C@H]2C[C@@H](C(=O)NCCCCCCN(C)C)[C@@H](c3cccc(OCCO)c3)N2C1=O | -0.0067 |
| CC(C)(C)OC(=O)CC[C@]1(C(=O)N2CCCCC2)N=C(c2ccc(OCCCO)cc2)O[C@H]1c1ccccc1 | 0.354 |
| CC(=O)NCCCC[C@@H]1NC(=O)[C@H]2C[C@@H](C(=O)NCCCCCCN(C)C)[C@@H](c3ccc(O)cc3)N2C1=O | 0.217 |
| O=C1C2C=CC(C(O)Cc3ccccc3)N(Nc3ccc([N+](=O)[O-])cc3)C2C(=O)N1c1ccccc1 (stereo unspecified) | 0.202 |
| C=C(COC)C(=O)CC[C@H](OC(=O)c1ccccc1-c1ccccc1C(=O)O)c1cccc(OCCO)c1 | 0.511 |
| C=CC[C@@]1(C(=O)NCC(O)CO)N=C(c2ccc(OCCCO)cc2)O[C@@H]1c1ccccc1CN=[N+]=[N-] (stereo partly specified) | 0.254 |
| O=C(CS)NCCCCCCNC(=O)[C@@H]1C[C@@H]2C(=O)N[C@@H](Cc3ccccc3)C(=O)N2[C@@H]1c1ccc(O)cc1 | 0.0518 |
| C=CC[C@]1(C(=O)N2CCCCC2)N=C(c2ccc(OCCCO)cc2)O[C@H]1c1ccccc1N=[N+]=[N-] | 1.74 |
| COC(=O)[C@@]1(Cc2ccc(OC)cc2)[C@H]2c3cc(C(=O)N(C)C)n(Cc4ccc(C)c(F)c4F)c3C[C@H]2CN1C(=O)c1ccccc1 | 0.385 |
| [N-]=[N+]=NCc1ccccc1C[C@]1(C(=O)N2CCCCC2)N=C(c2ccc(OCCCO)cc2)O[C@H]1c1ccccc1CN=[N+]=[N-] | 0.377 |
| CC(C)[Si](OCC[C@H]1O[C@]2(C(=O)N(Cc3ccccc3)c3ccccc32)[C@@H](C)[C@@H]1[Si](C)(C)O)(C(C)C)C(C)C | -0.142 |
| C=CCC(OC(C)=O)[C@@H]1[C@@H](N(Cc2ccc(-c3cccc(C(F)(F)F)c3)o2)C(=O)Cc2ccc(F)cc2)c2cc(OCCCO)ccc2N1C(=O)c1ccc(-c2ccccc2)cc1 (stereo partly specified) | -0.184 |
| C=C[C@H](OC)[C@@H](OC(=O)Nc1ccc(SC)cc1)c1ccc(O)c(F)c1 | -0.192 |
| O=C1O[C@H](c2ccccc2)[C@H](c2ccccc2)N2[C@H]1[C@@H](C(=O)NC[C@H](O)c1ccccc1)[C@]1(C(=O)Nc3ccc(C#CC4(O)CCCCCC4)cc31)[C@H]2c1ccc(OCCO)cc1 | -0.168 |
| CC(C)C[C@@H]1NC(=O)[C@H](CC(C)C)NC(=O)[C@@]23C(=O)N[C@@H](Cc4ccccc4)C2[C@H](C)[C@@]2(C)O[C@H]2C3/C=C/CC/C=C/CNC1=O (stereo partly specified) | -0.02 |
| O=C1NC(=O)C2C1C=CC(C(O)C=Cc1ccc([N+](=O)[O-])cc1)N2Nc1ccccn1 (stereo unspecified) | 0.289 |

| Structure (SMILES) | composite z-score |
| --- | --- |
| NC(=O)NCC#Cc1ccc2c(c1)[C@]1(C(=O)N2)[C@H](C(N)=O)[C@H]2C(=O)O[C@H](c3ccccc3)[C@H](c3ccccc3)N2[C@@H]1c1ccccc1OCCO | 0.234 |
| CCOC(=O)C[C@H]1[C@H](OC(=O)c2cc3ccccc3oc2=O)[C@@H](NC(=O)C2CCCCC2)c2cc(OCCCO)ccc2N1C(=O)c1ccc2ccccc2n1 | -0.22 |
| COc1cc2c(cc1OC)CN(C(=O)[C@H]1[C@@H]3C(=O)O[C@@H](c4ccccc4)[C@@H](c4ccccc4)N3[C@@H](c3ccc(O)cc3)[C@]13C(=O)Nc1ccc(C#CC4(O)CCCCCC4)cc13)CC2 | 0.364 |
| O=C1OCCC/C=C\[C@H]2OC34C=CCN(CCN5CCOCC5)C(=O)[C@H]3N(CCCCCO)C(=O)[C@@H]4C12 (stereo partly specified) | -0.124 |
| C[N+](C)(C)CCCCNC(=O)[C@H]1C[C@H]2C(=O)NCC(=O)N2[C@H]1c1cccc(OCCO)c1 | 0.133 |
| O=C1C[C@@](C(=O)NC2CC2)(c2ccc([N+](=O)[O-])cc2)[C@@H](c2ccc(CO)cc2I)N1CC12CC3CC(CC(C3)C1)C2 | -0.095 |
| C=C(CCCC)/C(=C/C[C@@H](OC(=O)c1ccncc1)c1cccc(OCCO)c1)c1cc(C(=O)OC)ccc1OC | 0.137 |
| Cc1ccc(S[C@]2(C(=O)NCCCN(C)C)CC(=O)N(Cc3ccccc3)[C@@H]2c2ccc(CO)cc2I)cc1 | -0.0848 |
| O=C1O[C@H](c2ccccc2)[C@H](c2ccccc2)N2[C@H]1[C@@H](C(=O)Nc1nc3ccccc3s1)[C@]1(C(=O)Nc3ccc(C#CC4(O)CCCCCC4)cc31)[C@H]2c1ccc(O)cc1 | -0.0426 |
| O=C(NCc1ccccc1)[C@@]1(Cc2ccccc2)COC(c2ccc(OCCCO)cc2)=N1 | -0.217 |
| C=C(CCCC)/C(=C/C[C@@H](OC(=O)c1ccncc1)c1ccc(CO)o1)c1cnc2ccccc2c1 | 0.451 |
| O=C1C2C=CC(C(O)C#Cc3ccccc3)N(Nc3ccccc3)C2C(=O)N1c1ccccc1 (stereo unspecified) | -0.189 |
| CCCC=C(CCC)[C@@H](NC(=O)c1ccc(C(F)(F)F)cc1)c1ccccc1 | -0.253 |
| COc1ccc(NN2C(C(O)c3cc(OC)c(OC)c(OC)c3)C=CC3C(=O)N(C4CCCCC4)C(=O)C32)cc1 (stereo unspecified) | 0.147 |
| C#CCCCON=C1C[C@@H](O)[C@@H](O)[C@@H]2[C@@H]3C(=O)N(Cc4ccc5c(c4)OCO5)C(=O)[C@@H]3CC[C@@H]12 | 0.0785 |
| COC(=O)C1=CC(c2ccc(CO)cc2)=CC(c2cccs2)N(Cc2cccc(OC(F)(F)F)c2)C=C1C(=O)OC (stereo unspecified) | 0.109 |
| O=C1O[C@H](c2ccccc2)[C@H](c2ccccc2)N2[C@H]1[C@@H](C(=O)NC[C@H](O)c1ccccc1)[C@]1(C(=O)Nc3ccc(C#CC4=CCCCC4)cc31)[C@H]2c1ccc(OCCO)cc1 | -0.316 |
| CC[C@H]1C2=C3C(CC[C@H]4C(OC)OC[C@](C)([C@@H]34)N(C(=O)OC(C)(C)C)C2)C(CO)C1CO (stereo partly specified) | 0.26 |
